Assay [1] is described as follows: qHTS assay to identify small molecule agonists of the peroxisome proliferator-activated receptor delta (PPARd) signaling pathway - cell viability counter screen (AID 743211). Further: nearly all actives have a fitted effect of over 55% in size. Further: potency means the concentration at half of the fitted maximal effect. The procedure, abridged: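 In the same wells used for beta-lactamase reporter measurement, cytotoxicity is scored by CellTiter-Glo. HEK293H PPARd-bla cells receive compound for 17 h at 37C following a 5 h settling period.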
Background: Quantitative high-throughput screening tests each substance at several concentrations.

Assay [2] concerns the target Peroxisome proliferator-activated receptor delta (Homo sapiens) (UniProt Q03181). The experiment in a line: qHTS assay to identify small molecule agonists of the peroxisome proliferator-activated receptor delta (PPARd) signaling pathway (AID 743212; calls by dose curve). The procedure, abridged:
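HEK293H PPARd-bla cells; 5 h preincubation 37 C/5% CO2; compound (DMSO) 37 C; LiveBLAzer B/G FRET substrate 2 h RT; fluorescence intensity.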

The nature of assay [3]: qHTS assay to identify small molecule antagonists of the peroxisome proliferator-activated receptor delta (PPARd) signaling pathway - cell viability counter screen (AID 743213). Further: nearly all actives have a fitted effect of over 50% in size. Further: potency means the concentration at half of the fitted maximal effect. The procedure, abridged: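 HEK293H PPARd UAS-bla cells, 5 h pre-incubation, compound + L165041 300 nM final, 17 h 37 C; B/G FRET substrate 2 h RT; then CellTiter-Glo 30 min RT, luminescence.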
The nature of assay [4]: qHTS assay to identify small molecule agonists of the farnesoid-X-receptor (FXR) signaling pathway - cell viability counter screen (AID 743218). Further: nearly all actives have a fitted effect of over 45% in size. The procedure, abridged:
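Cytotoxicity counter-screen run in parallel, same wells: FXR-UAS-bla HEK 293T cells dosed 16 h at 37 C, viability read by CellTiter-Glo luminescence after 30 min at room temperature.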

Assay [5] is described as follows: qHTS assay to identify small molecule antagonists of the farnesoid-X-receptor (FXR) signaling pathway - cell viability counter screen (AID 743221; active means well fitted cell-killing curve with a large enough effect in the repeat runs, not every such curve was filed as active; further: nearly all actives have a fitted effect of over 50% in size). An outline of the steps:
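Here viability was scored by luminescence after CellTiter-Glo addition to wells already read for beta-lactamase. Prior treatment: compound plus CDCA (50 uM final), 16 h, 37 C, HEK 293T FXR-bla cells.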

Assay [6] is described as follows: qHTS assay to identify small molecule agonists of the vitamin D receptor (VDR) signaling pathway - cell viability counter screen (AID 743224). Further: series mostly up to about 63 µM; nearly all actives have a fitted effect of over 50% in size. The procedure, abridged:
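Viability is measured in the same wells as the VDR-bla reporter assay: after 16 h compound treatment and 2 h substrate loading, CellTiter-Glo is added and luminescence read 30 min later.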

Assay [7] is described as follows: qHTS assay to identify small molecule antagonists of the vitamin D receptor (VDR) signaling pathway - cell viability counter screen (AID 743225). Further: nearly all actives have a fitted effect of over 50% in size. The procedure, abridged: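 Compounds were pinned onto VDR-bla HEK 293T cells together with 1-alpha,25-dihydroxyvitamin D3 at 3 nM final. After 16 h at 37C and 5% CO2 plus the reporter readout, cell viability was measured by CellTiter-Glo luminescence (30 min, room temperature).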

The nature of assay [8]: qHTS assay to identify small molecule agonists of the NFkB signaling pathway - cell viability counter screen (AID 1159515; calls by dose curve; further: series mostly up to about 61 µM; nearly all actives have a fitted effect of over 55% in size). An outline of the steps: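 Multiplexed viability readout: after the 5 hr compound exposure and 1.5 hr FRET substrate step, CellTiter-Glo reagent went into the same NFkB-bla ME-180 wells; ATP luminescence was measured after 30 min at room temperature.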

A short description of assay [9]: qHTS assay to identify small molecule agonists of the endoplasmic reticulum stress response signaling pathway (AID 1159516; active means well fitted activation curve with a large enough effect in the signal ratio in the repeat runs, not every such curve was filed as active; the % refers to the signal ratio). An outline of the steps:
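Tox21 10K library screened in quantitative HTS format on ESRE-bla HeLa cells, a beta-lactamase reporter under ER stress response element control; 5 hr treatment, FRET read.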

A short description of assay [10]: qHTS assay to identify small molecule agonists of the endoplasmic reticulum stress response signaling pathway - cell viability counter screen (AID 1159517; calls by dose curve). The procedure, abridged: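 HeLa cells carrying an ESRE-driven beta-lactamase reporter receive compound for 5 hr at 37 C. Cell viability is then gauged with CellTiter-Glo by luminescence, 30 min at room temperature.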

Assay [11] is described as follows: qHTS assay to identify small molecule antagonists of the retinoid-related orphan receptor gamma (ROR-gamma) signaling pathway - cell viability counter screen (AID 1159520). Further: nearly all actives have a fitted effect of over 50% in size. The procedure, abridged: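 Cytotoxicity was read from cellular ATP (CellTiter-Glo luminescence) after 16 hr at 37 C with 1 uM doxycycline induction. The inducer was added 2 hr after compound transfer to Tet-on ROR gamma CHO cells.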

Assay [12] addresses Nuclear receptor ROR-gamma (Homo sapiens) (UniProt P51449). The experiment in a line: qHTS assay to identify small molecule antagonists of the retinoid-related orphan receptor gamma (ROR-gamma) signaling pathway (AID 1159521). The procedure, abridged:
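Test compounds were applied to Tet-on RORγ CHO cells 2 h ahead of doxycycline hyclate (1 uM final). Luciferase reporter activity was quantified by luminescence after 16 h at 37 C and 5% CO2.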

Assay [13] in a line: qHTS assay to identify small molecule agonists of the AP-1 signaling pathway - cell viability counter screen (AID 1159525; calls by dose curve; further: nearly all actives have a fitted effect of over 55% in size). The procedure, abridged:
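Luminescent ATP readout (Cell Titer Glo, 30 min RT), normalised to DMSO and tetra n-octyl ammonium bromide controls. Cells were ME-180 AP-1-bla in 0.5% dialyzed FBS Opti-MEM, with a 5 h, 37 °C compound exposure.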

Assay [14] can be described thus: qHTS assay to identify small molecule agonists of the AP-1 signaling pathway (AID 1159526; calls by dose curve).
Assay [15] addresses Bile acid receptor (Homo sapiens) (UniProt Q96RI1). The experiment in a line: qHTS assay to identify small molecule agonists of the farnesoid-X-receptor (FXR) signaling pathway (AID 743220; active means well fitted activation curve with a large enough effect in the signal ratio in the repeat runs, not every such curve was filed as active; the % refers to the signal ratio). An outline of the steps:
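Beta-lactamase reporter under UAS control in GeneBLAzer FXR HEK 293T cells (5000/well) measured with LiveBLAzer FRET substrate after 2 h at room temperature. Compound exposure lasted 16 h at 37C.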

For assay [16], the target named is Vitamin D3 receptor (Homo sapiens) (UniProt P11473). Description: qHTS assay to identify small molecule agonists of the vitamin D receptor (VDR) signaling pathway (AID 743222; calls by dose curve). The procedure, abridged:
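Quantitative HTS agonist-mode screen: compounds in DMSO were pin-transferred onto VDR-bla cells and incubated 16 h at 37C, 5% CO2. Reporter activity was detected with LiveBLAzer B/G FRET substrate after 2 h at room temperature.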

Assay [17] deals with Peroxisome proliferator-activated receptor delta (Homo sapiens) (UniProt Q03181). The experiment in a line: qHTS assay to identify small molecule antagonists of the peroxisome proliferator-activated receptor delta (PPARd) signaling pathway (AID 743215; active means well fitted inhibition curve with a large enough effect in the signal ratio in the repeat runs, not every such curve was filed as active; the % refers to the signal ratio;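 further: cells stimulated with agonist L165041 at 300 nM final during compound exposure; series mostly up to about 62 µM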). An outline of the steps:
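Inhibition of L165041-driven (300 nM final) PPARd signaling is scored in HEK293H UAS-bla cells. Exposure lasts 17 h at 37 C; beta-lactamase activity is then read by FRET substrate fluorescence after 2 h at room temperature.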

Assay [18] addresses Vitamin D3 receptor (Homo sapiens) (UniProt P11473). The experiment in a line: qHTS assay to identify small molecule antagonists of the vitamin D receptor (VDR) signaling pathway (AID 743223; active means well fitted inhibition curve with a large enough effect in the signal ratio in the repeat runs, not every such curve was filed as active; the % refers to the signal ratio). The procedure, abridged: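 Inhibition of agonist-driven VDR signalling is scored in VDR-bla cells: 3 nM final 1alpha,25-dihydroxyvitamin D3 plus compound, 16 h at 37C, then beta-lactamase detection by FRET substrate fluorescence after 2 h.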

Assay [19] has as its target Retinoic acid receptor RXR-alpha (Homo sapiens) (UniProt P19793). The experiment in a line: qHTS assay to identify small molecule agonists of the RXR signaling pathway (AID 1159527; calls by dose curve; further: nearly all actives have a fitted effect of over 35% in size). The procedure, abridged: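 Using 9-cis retinoic acid as the reference agonist, chemicals were tested in HEK 293T cells […] for 16 hr; substrate loading lasted 2 hr at room temperature.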

Results filed as inconclusive are left out. A number with no mark means an inactive call. Active and inactive are the calls of the source. Unless noted, the call rests on the fitted dose curve; in most records, active means well fitted curve in the direction sought with a large enough effect in the repeat runs; inconclusive means weak or mixed curves; inactive means no such curve, though single readings can be large; an effect the other way counts as inactive or inconclusive.

Chain of Vitamin D3 receptor (Homo sapiens) (P11473 whole entry, looked up): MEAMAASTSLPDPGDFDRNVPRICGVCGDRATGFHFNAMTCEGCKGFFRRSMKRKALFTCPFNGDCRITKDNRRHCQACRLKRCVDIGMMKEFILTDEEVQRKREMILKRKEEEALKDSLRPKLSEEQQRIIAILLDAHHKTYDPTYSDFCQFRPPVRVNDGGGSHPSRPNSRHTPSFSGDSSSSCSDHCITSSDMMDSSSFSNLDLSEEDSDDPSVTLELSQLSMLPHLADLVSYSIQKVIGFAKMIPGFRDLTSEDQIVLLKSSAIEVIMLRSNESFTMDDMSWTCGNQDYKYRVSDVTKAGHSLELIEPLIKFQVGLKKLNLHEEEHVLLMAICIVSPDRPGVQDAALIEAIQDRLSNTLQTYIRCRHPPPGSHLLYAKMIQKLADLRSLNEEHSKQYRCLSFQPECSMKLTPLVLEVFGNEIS
Chain of Peroxisome proliferator-activated receptor delta (Homo sapiens) (Q03181 whole entry, looked up): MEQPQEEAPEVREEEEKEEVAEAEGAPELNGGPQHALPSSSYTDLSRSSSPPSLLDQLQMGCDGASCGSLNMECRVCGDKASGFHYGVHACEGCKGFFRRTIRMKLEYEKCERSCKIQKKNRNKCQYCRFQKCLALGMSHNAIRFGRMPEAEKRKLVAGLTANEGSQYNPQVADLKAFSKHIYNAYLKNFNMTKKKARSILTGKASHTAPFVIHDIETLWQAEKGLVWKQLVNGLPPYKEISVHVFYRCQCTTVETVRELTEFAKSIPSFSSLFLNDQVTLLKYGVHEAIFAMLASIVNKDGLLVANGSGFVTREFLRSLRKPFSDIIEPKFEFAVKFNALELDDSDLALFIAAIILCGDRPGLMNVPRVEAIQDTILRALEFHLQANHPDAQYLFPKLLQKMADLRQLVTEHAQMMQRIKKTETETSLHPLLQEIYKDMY
Chain of Bile acid receptor (Homo sapiens) (Q96RI1 whole entry, looked up): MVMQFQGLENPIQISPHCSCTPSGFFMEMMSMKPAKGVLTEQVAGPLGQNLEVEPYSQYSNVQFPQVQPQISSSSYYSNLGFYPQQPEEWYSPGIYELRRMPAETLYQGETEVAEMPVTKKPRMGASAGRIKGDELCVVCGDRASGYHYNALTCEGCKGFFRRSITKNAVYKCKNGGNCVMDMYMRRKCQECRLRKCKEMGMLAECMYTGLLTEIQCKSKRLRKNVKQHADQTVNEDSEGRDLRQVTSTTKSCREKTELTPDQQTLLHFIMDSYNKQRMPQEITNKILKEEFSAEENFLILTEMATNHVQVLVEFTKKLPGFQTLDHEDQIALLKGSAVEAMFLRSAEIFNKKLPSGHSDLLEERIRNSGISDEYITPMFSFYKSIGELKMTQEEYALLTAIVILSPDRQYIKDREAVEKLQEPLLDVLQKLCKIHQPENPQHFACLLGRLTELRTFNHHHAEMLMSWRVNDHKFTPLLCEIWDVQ
Chain of Retinoic acid receptor RXR-alpha (Homo sapiens) (P19793 whole entry, looked up): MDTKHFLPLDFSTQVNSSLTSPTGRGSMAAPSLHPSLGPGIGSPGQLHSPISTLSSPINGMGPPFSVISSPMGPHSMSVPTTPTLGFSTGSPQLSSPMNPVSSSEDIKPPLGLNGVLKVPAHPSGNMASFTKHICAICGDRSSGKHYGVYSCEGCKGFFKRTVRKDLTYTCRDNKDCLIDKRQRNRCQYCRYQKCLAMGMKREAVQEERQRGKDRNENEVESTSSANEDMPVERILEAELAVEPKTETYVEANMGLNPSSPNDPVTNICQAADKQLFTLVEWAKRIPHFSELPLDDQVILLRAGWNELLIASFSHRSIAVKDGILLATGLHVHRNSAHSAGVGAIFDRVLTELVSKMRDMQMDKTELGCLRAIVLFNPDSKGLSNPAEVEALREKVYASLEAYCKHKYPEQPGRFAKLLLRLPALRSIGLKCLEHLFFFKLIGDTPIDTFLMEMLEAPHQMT

On to `CC1(C)[C@H]2CC[C@]1(C)[C@H](O)C2`, for which the Potency entry in assay [1], in [3], in assay [4], in assay [5], in [6] and in assay [7] was “inactive” in each case. Also, the Potency entry in assay [8], in assay [9], in assay [11], in assay [12], in assay [13] and in [14] was “inactive” in each case. In addition, the call in assay [2] and in [10] was inactive.

Consider `O=C(Nc1ccccc1)OCC(CN1CCCCC1)OC(=O)Nc1ccccc1` (stereo unspecified), for which the Potency in assay [1] and in assay [3] was 26.6 µM (active) in each case. The compound was classed as inactive in assay [15], in assay [16] and in [10]. Moreover, the Potency result in [5], in assay [7], in assay [8], in assay [9], in assay [11] and in [12] was “inactive” each time. Moreover, the Potency result in assay [13] and in assay [14] was “inactive” each time.

In the case of `CC(=O)/C(C)=C/C1C(C)=CCCC1(C)C` (stereo unspecified), the Potency result in [1], in assay [4], in assay [5], in assay [6], in [8] and in assay [9] was “inactive” each time. Moreover, the Potency result in assay [11], in assay [12], in assay [13] and in assay [14] was “inactive” in each case. The call in [2], in assay [17] and in assay [10] was inactive.

`C=CC[N+]1([C@H]2C[C@H]3[C@@H]4CC[C@H]5C[C@H](OC(C)=O)[C@@H](N6CCCCC6)C[C@]5(C)[C@H]4CC[C@]3(C)[C@H]2OC(=O)CC)CCCCC1`: the Potency entry in [1], in assay [4], in assay [5], in assay [18], in [6] and in assay [8] was “inactive” in each case. In addition, the Potency entry in assay [9], in [11], in [12], in [13] and in assay [14] was “inactive” in each case. Besides, the compound was classed as inactive in assay [2], in assay [17], in [16] and in assay [10].

With `NCc1ccccc1`, the Potency entry in [1], in [3], in assay [4], in assay [18], in [6] and in [7] was “inactive” throughout. Further, the Potency entry in assay [8], in assay [9], in assay [11], in assay [12], in assay [13] and in assay [14] was “inactive” in each case. In addition, the compound was classed as inactive in [16] and in [10].

For the compound `c1ccc(CNCc2ccccc2)cc1`, the Potency result in [1], in [4], in assay [5], in assay [18], in [6] and in assay [8] was “inactive” each time. For the same compound, the Potency entry in [9], in assay [11], in assay [12], in assay [13] and in assay [14] was “inactive” throughout. For the same compound, the compound was classed as inactive in assay [2], in [17], in assay [16] and in assay [10].

On to `CCCCCCOC(=O)CCC`, for which the Potency entry in [1], in assay [3], in [4], in assay [5], in assay [6] and in [7] was “inactive” each time. The Potency entry in [8], in assay [9], in assay [11], in assay [12] and in assay [13] was “inactive” throughout. Also, the outcome in assay [2], in assay [17], in [15], in [16] and in [10] was inactive.

For the compound `CCN(CC)C(C)CN1c2ccccc2Sc2ccccc21` (stereo unspecified), the Potency entry in assay [1], in assay [3], in [4], in [5], in assay [18] and in assay [6] was “inactive” in each case. In addition, the Potency entry in [7], in assay [8], in [9], in assay [11], in [12] and in assay [13] was “inactive” in each case. Further, the Potency result in assay [19] is “inactive”. Besides, the result in assay [17], in assay [16] and in [10] was inactive.

The values are drawn from PubChem BioAssay (Tox21).
